Compounds with a hit are over-represented: about 0.5% of the library has one in this group of screens.
AddAB inh – less growth of phage-infected E. coli with AddAB; E. coli expressing H. pylori AddAB, absorbance growth; inhibition, % at 11.9 µM; actives 0.29% (n = 330,000); in the data active means inhibition above about 12%;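 further: 0% = vehicle wells of infected cells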
E coli growth-1 – inhibitors of Escherichia coli growth; OD600, 23 h; active compounds read low; OD600 absorbance (concentration not given with the values); actives 0.21% (n = 330,000); AID 1053175;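 active means OD600 absorbance below the run mean of sample wells minus 3.6 SD, in any replicate, cut at about 0.56 in these data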
phage Ecoli inh – E. coli growth loss with phage present. inhibition, % at 11.9 µM. growth absorbance. actives 0.26% (n = 360,000). AID 651602; in the data active means inhibition above about 11%
Tat export inh – blocks Tat-dependent protein export in E. coli. E. coli MC4100 TorA-mCherry Tat export, fluorescence. inhibition, % at 10 µM. actives 0.036% (n = 340,000);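 active means mean replicate inhibition at least 50% and at least half of replicates individually reaching 50%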;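 further: exported cargo escapes ClpAP degradation while cytoplasmic cargo is degraded and loses fluorescence; 0% = median of neutral control wells and 100% = median of NaSCN control wells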
E coli growth-2 – reduces bacterial viability in AddAB counter-screen. actives 0.27% (n = 330,000). inhibition, % at 11.9 µM. E. coli V3065 growth, OD600 absorbance, 18 h;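 active means inhibition above the campaign's mean inhibition across all tested compounds plus 3 SD, cut at about 9.9% in these data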;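 further: uninfected addAB+ strain grown without phage in ampicillin broth; 0% = DMSO wells and 100% = ciprofloxacin 0.95 µg/ml wells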
AddAB conf – growth loss of T4-infected E. coli expressing H. pylori AddAB, confirmed; shares compounds with AddAB inh; E. coli V3065 expressing H. pylori AddAB, T4 phage, OD; T4 phage with gene 2 nonsense mutations; inhibition, % at 11.9 µM; actives 64% (n = 880);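 active means mean inhibition above a set limit taken from the earlier primary screen, cut at about 13% in these data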;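 further: higher means less bacterial growth since AddAB block lets phage replicate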
RecBCD counter – reduces growth of phage-infected RecBCD+ E. coli, AddAB inhibitor counter-screen. shares compounds with AddAB inh. E. coli V66 + mutant T4 phage, OD growth. inhibition, % at 11.9 µM. actives 73% (n = 880);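 active means mean inhibition above the mean of solvent-only control wells plus 3 SD, cut at about 4% in these data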;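 further: optical density read after an 18 h incubation at 37 °C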
bact viab count – counter-screen for AddAB inhibitors: inhibitors of bacterial viability; actives 35% (n = 880); absorbance (AddAB counterscreen); inhibition, % at 11.9 µM; shares compounds with AddAB inh; in the data active means inhibition above about 25%
Active calls of the source: *; . = no result given.

SMILES	AddAB inh	E coli growth-1	phage Ecoli inh	Tat export inh	E coli growth-2	AddAB conf	RecBCD counter	bact viab count
CC(=O)Oc1ccc(C=NNC(=O)c2cc3c(ccc4ccccc43)o2)cc1	.	0.69	.	.	.	.	.	.
COC(=O)c1ccc(NC(=O)Nc2ccccc2F)cc1	0	0.68	3	0	-2	.	.	.
CCN(CC)c1ccc(C=CC(=O)C2C(=O)C=C(C)OC2=O)cc1 (stereo unspecified)	.	0.71	.	.	.	.	.	.
Fc1ccc(NC(=S)NC2CCN(Cc3ccccc3)CC2)cc1	2	0.67	5	-3	3	.	.	.
O=C(CC(=O)NN=Cc1c(Cl)cccc1Cl)NCc1cccnc1	.	0.69	.	.	.	.	.	.
Cc1ccc(/C=C2/Sc3ccccc3N(CC(=O)NCC3CCCO3)C2=O)cc1 (stereo unspecified)	2	0.68	.	4	-1	.	.	.
Cc1ccc(S(=O)(=O)N/N=C\c2ccc([N+](=O)[O-])o2)cc1C	25*	.	9	11	16*	100*	9.5*	41*
COc1ccc(OC)c(C=NNC(=O)CCc2ccc(O)c(O)c2)c1	.	0.71	.	.	.	.	.	.
Cc1cc(SCC(=O)NN=Cc2ccc(O)cc2O)c(C)cc1Br	.	0.7	.	.	.	.	.	.
CC1(C)OC(=O)C(=NNc2ccc(O)cc2)C(=O)O1	16*	0.69	2	22	5	17*	3	5
CCCc1[nH]nc2c1C1(C(=O)N(CC)c3ccccc31)C(C#N)=C(N)O2 (stereo unspecified)	17*	0.7	.	-5	26*	-4	-1	-4
O=C(NNC(=O)c1cccc2ccccc12)c1ccc(Cl)cc1Cl	.	0.7	2	6	.	.	.	.
COc1cccc(/C=N/NC(=O)c2[nH]c(C)c(C(=O)N/N=C/c3cccc(OC)c3O)c2C)c1O	28*	.	22*	11	28*	18*	21*	13
O=C(NC(Cc1ccc2c(c1)OCO2)C(=O)NC(Cc1ccccc1)C(=O)O)c1ccccc1 (stereo unspecified)	97*	0.69	1	-1	93*	-3	1	-1
NC(=NOC(=O)Cc1ccccc1[N+](=O)[O-])c1cccnc1	.	0.73	.	.	.	.	.	.
CCN(CC)c1ccc(C=NNS(=O)(=O)c2ccc(CNC(C)=O)cc2)cc1	.	0.68	.	.	.	.	.	.
Cc1ccnc(NC(=O)c2ccc([N+](=O)[O-])s2)c1	14*	0.6	7	-8	10	.	.	.
Nc1nn2c(-c3ccccc3)cc(=O)[nH]c2c1N=Nc1ccc(O)cc1	19*	0.73	6	-1	10*	27*	0	6
CCC[C@@H](CN1CCC[C@H]1CN1C(N)=NC[C@H]1CC(C)C)N1C[C@@H]([C@H](C)CC)N(CCc2ccc(Cl)c(Cl)c2)C1=N	13*	0.078*	4	-1	16*	-9	2	-7
CC1=NN(C(=O)c2ccc(Cn3ccc([N+](=O)[O-])n3)cc2)C(O)(C(F)(F)F)C1 (stereo unspecified)	14*	0.73	5	5	7	3	1	-1
NC(=O)c1c(NC(=O)c2ccc([N+](=O)[O-])o2)sc2c1CCCC2	23*	0.64	9	3	18*	98*	8.8*	28*
CCOC(=O)N1CCN(c2cc(=O)n(-c3ccc(C)cc3)c(=O)[nH]2)CC1	97*	0.79	2	3	22*	-2	0	-3
Cc1cc2ccccn2c1C(=O)c1cccc([N+](=O)[O-])c1	1	0.74	2	-4	1	.	.	.
S=C(NCCCc1ccccc1)Nc1ccc(Cl)cc1	12*	0.58	9	-1	8	11	12*	6
O=C(CCN1CCN(c2ccccc2)CC1)NN=Cc1ccccc1OC(F)F	.	0.68	.	.	.	.	.	.
SMILES	AddAB inh	E coli growth-1	phage Ecoli inh	Tat export inh	E coli growth-2	AddAB conf	RecBCD counter	bact viab count
C(C#CCCCCCCCCC[n+]1ccccc1)#CCCCCCCCCC[n+]1ccccc1	101*	0.064*	.	82*	102*	100*	100*	101*
Cc1ccc(OCC(=O)Nc2cc(C)on2)c([N+](=O)[O-])n1	19*	0.69	6	1	15*	42*	6.7*	26*
O=C(CN1C(=O)S/C(=C\c2ccc(Cl)cc2)C1=O)NNC(=O)c1ccccc1O	16*	0.68	9	-3	6	9	5.5*	9
CCc1ccc(S(=O)(=O)NN=C(C)c2ccncc2)cc1	.	0.67	.	.	.	.	.	.
Cc1nc2sc(C(c3ccco3)N3CCN(C(c4ccccc4)c4ccccc4)CC3)c(O)n2n1 (stereo unspecified)	37*	0.81	2	12	22*	5	3	2
COc1cc(NC(=O)c2cc(C3CC3)on2)c(OC)cc1Cl	98*	0.76	-1	7	77*	-2	2	0
O=C(COc1ccccc1)NC1C(=O)N2C(C(=O)O)=C(Cl)CSC12 (stereo unspecified)	3	0.69	1	0	2	.	.	.
COC(=O)C(N)Cc1ccc(O)c(O)c1 (stereo unspecified)	1	0.68	-1	7	1	.	.	.
CCC(Sc1nc2c(cnn2-c2ccc(Cl)cc2)c(=O)[nH]1)C(=O)OC (stereo unspecified)	97*	0.84	2	-12	43*	0	1	0
COc1cc([N+](=O)[O-])cc(C=NNC(=O)C2COc3ccccc3O2)c1O (stereo unspecified)	.	0.68	.	.	.	.	.	.
CCCCCCCCn1ccc(=N)cc1	13*	0.61	2	-6	10*	-3	0	-2
CCOC(=O)c1[nH]c2ccccc2c1NC(=O)C(CC)CC	63*	0.71	2	12	11*	-3	0	-2
COc1ccc(-c2oc3cc(OC(C)=O)cc(OC(C)=O)c3c(=O)c2OC)cc1	.	0.64	2	-3	.	.	.	.
NC(=NOC(=O)c1ccc(Cl)cc1[N+](=O)[O-])c1cccnc1	.	0.63	.	.	.	.	.	.
COc1cc(NC(=O)c2ccc([N+](=O)[O-])o2)ccc1NC(=O)c1ccco1	16*	0.69	8	-3	12*	74*	6.7*	22
CC(=O)c1ccc(NC(=O)c2ccc(NC(=O)c3ccco3)cc2)cc1	3	0.69	.	3	2	.	.	.
O=Cc1ccc(OCc2cccc(C(F)(F)F)c2)cc1O	13*	0.61	10	-4	12*	8	9.5*	6
